Experimental findings from publication PMC5540273 (PLoS ONE, 2017) are described below.
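Further: KINOMEscan kinase panel screen.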

The subject of one experiment is MAP3K2. As to conditions: concentration: 1 μM,replicates: in singlicate; n = 1.
For the compound `Cl.Cl.Nc1nc(-c2ccc3c(N)n[nH]c3c2)cc(N2CCCC(NC(=O)c3ccccc3)C2)n1` (stereo not drawn) [GSK2286775], the “%Inh” value is 0%.

Take `CC(C)Nc1cc(-c2ccc3c(N)n[nH]c3c2)nc(N)n1` [GSK2221681]: the “%Inh” value is reported as 1%.

Turning to `COc1ccc(C[C@@H](CN)NC(=O)c2cc(Br)c(-c3ccnc4[nH]ccc34)s2)cc1.Cl.Cl` [GSK1389063], the “%Inh” value was found to be 73%.

For `C[C@H]1Oc2cc(cnc2N)-c2c(nn(C)c2C#N)CN(C)C(=O)c2ccc(F)cc21`, the “%Inh” value is reported as 8%.

For `Cc1ccc2c(-c3ccncc3)c(-c3ccc(F)cc3)nn2c1.Cl` [GW461484], the “%Inh” value is given as 0%.

Take `C=CC(=O)Nc1cc2c(Nc3ccc(F)c(Cl)c3)ncnc2cc1OCCCN1CCOCC1` [GW781483]: the “%Inh” value came out at 0%.

Consider `CNC(=O)c1ccccc1Sc1ccc2c(/C=C/c3ccccn3)n[nH]c2c1`, for which the “%Inh” value was found to be 0%.

Regarding `C[C@@H](Oc1cc(-c2cnn(C3CCNCC3)c2)cnc1N)c1c(Cl)ccc(F)c1Cl`, the “%Inh” value was determined as 99.3%.

With `CCN(CC)CCOc1ccc(Nc2ncc3cc(-c4c(Cl)cccc4Cl)c(=O)n(C)c3n2)cc1` [SB-601273], the “%Inh” value was 99.3%.

Consider `CN(C)CCOc1ccc(-c2cc(-c3c[nH]nc3-c3ccccn3)ccn2)cc1` [GW835314], for which the “%Inh” value is 14%.

Turning to `Cl.Oc1cc(-c2nc(-c3ccccc3)[nH]c2-c2ccncc2)ccc1Cl` [SB-386023], the “%Inh” value turned out to be 29%.

With `CC(C)N1C(=O)Cc2cc(Nc3ncc(C(F)(F)F)c(NCc4cccc(S(C)(=O)=O)c4)n3)ccc21`, the “%Inh” value came to 59%.

`O=C(NCCNc1ccnc(NCc2ccc(F)cc2)n1)c1cc2ccccc2s1` [GSK1379944]: the “%Inh” value came out at 0%.

For `CCn1c(-c2nonc2N)nc2c(C#CC(C)(C)O)nc(OCCN)cc21.Cl.Cl` [GSK902056], the “%Inh” value came out at 61%.

For `NC(=O)c1cc(-c2ccccc2)cc2c(C3CCNCC3)c[nH]c12` [GSK301362], the “%Inh” value was found to be 70%.

In the case of `CCN(CC)CCCCNc1ncc2cc(-c3c(Cl)cccc3Cl)c(NC(=O)NC(C)(C)C)nc2n1`, the “%Inh” value is 88%.

In the case of `Nc1nc(Nc2ccccc2)cc(-c2ccc3c(N)n[nH]c3c2)n1` [GSK2225749], the “%Inh” value is on record as 11%.

On to `Cc1occc1-c1nc(N)c(OC[C@@H](N)Cc2c[nH]c3ccccc23)cc1-c1cc2c(C)n[nH]c2cn1` [GSK1660450], for which the “%Inh” value is listed as 97%.

As to `Cl.Cl.NC[C@H](CC1CCCCC1)NC(=O)c1cc(Br)c(-c2ccnc3[nH]ccc23)s1` [GSK1581427], the “%Inh” value is reported as 19%.

As to `Cc1n[nH]c2ccc(-c3cc(OC[C@@H](N)Cc4ccccc4)cnc3-c3ccoc3)cc12.O=C(O)C(F)(F)F.O=C(O)C(F)(F)F` [GSK507358], the “%Inh” value is on record as 90.6%.

In the case of `C[C@@H]1CCN(C(=O)CC#N)C[C@@H]1N(C)c1ncnc2[nH]ccc12`, the “%Inh” value came to 0%.

For the compound `O=C(NCCCN1CCOC1=O)c1cnc(NCc2cc(Cl)ccc2Cl)nc1NC1CCCC1`, the “%Inh” value came out at 63%.

Turning to `Cc1cc(C(=O)Nc2ccc(Oc3ccc4nc(NC(=O)C5CC5)cn4n3)cc2)nn1-c1ccccc1`, the “%Inh” value is reported as 0%.

Regarding `Cc1ccc(-n2nc(C(C)(C)C)cc2NC(=O)Nc2ccc(OCCN3CCOCC3)c3ccccc23)cc1` [GW839464], the “%Inh” value was 1%.

Take `Cc1cc2cn[nH]c2cc1-c1cccc2c(N)c(C(N)=O)nnc12`: the “%Inh” value turned out to be 72%.

As to `Cl.Cl.NC[C@H](Cc1ccc(C(F)(F)F)cc1)NC(=O)c1cc(Br)c(-c2ccnc3[nH]ccc23)s1` [GSK1487252], the “%Inh” value is listed as 15%.

For the compound `CN(C)CC(O)COc1ccc(Nc2nccc(-c3cnn4nc(N5CCOCC5)ccc34)n2)cc1` (stereo not drawn) [GW767488], the “%Inh” value was 49%.

Another experiment relates to MAP3K3. The note with it: concentration: 1 μM,replicates: in singlicate; n = 1.
Consider `Cl.Cl.Nc1nc(-c2ccc3c(N)n[nH]c3c2)cc(N2CCCC(NC(=O)c3ccccc3)C2)n1` (stereo not drawn) [GSK2286775], for which the “%Inh” value is 0%.

Consider `CC(C)Nc1cc(-c2ccc3c(N)n[nH]c3c2)nc(N)n1` [GSK2221681], for which the “%Inh” value worked out at 0%.

With `COc1ccc(C[C@@H](CN)NC(=O)c2cc(Br)c(-c3ccnc4[nH]ccc34)s2)cc1.Cl.Cl` [GSK1389063], the “%Inh” value turned out to be 67%.

With `C[C@H]1Oc2cc(cnc2N)-c2c(nn(C)c2C#N)CN(C)C(=O)c2ccc(F)cc21`, the “%Inh” value is reported as 26%.

As for `Cc1ccc2c(-c3ccncc3)c(-c3ccc(F)cc3)nn2c1.Cl` [GW461484], the “%Inh” value is 0%.

For the compound `C=CC(=O)Nc1cc2c(Nc3ccc(F)c(Cl)c3)ncnc2cc1OCCCN1CCOCC1` [GW781483], the “%Inh” value is recorded as 0%.

Regarding `CNC(=O)c1ccccc1Sc1ccc2c(/C=C/c3ccccn3)n[nH]c2c1`, the “%Inh” value was found to be 38%.

For `C[C@@H](Oc1cc(-c2cnn(C3CCNCC3)c2)cnc1N)c1c(Cl)ccc(F)c1Cl`, the “%Inh” value amounted to 98.3%.

As to `CCN(CC)CCOc1ccc(Nc2ncc3cc(-c4c(Cl)cccc4Cl)c(=O)n(C)c3n2)cc1` [SB-601273], the “%Inh” value was 99.7%.

Consider `CN(C)CCOc1ccc(-c2cc(-c3c[nH]nc3-c3ccccn3)ccn2)cc1` [GW835314], for which the “%Inh” value is given as 9%.

Turning to `Cl.Oc1cc(-c2nc(-c3ccccc3)[nH]c2-c2ccncc2)ccc1Cl` [SB-386023], the “%Inh” value was 38%.

`CC(C)N1C(=O)Cc2cc(Nc3ncc(C(F)(F)F)c(NCc4cccc(S(C)(=O)=O)c4)n3)ccc21`: the “%Inh” value is listed as 47%.

Turning to `O=C(NCCNc1ccnc(NCc2ccc(F)cc2)n1)c1cc2ccccc2s1` [GSK1379944], the “%Inh” value came out at 0%.

With `CCn1c(-c2nonc2N)nc2c(C#CC(C)(C)O)nc(OCCN)cc21.Cl.Cl` [GSK902056], the “%Inh” value came out at 31%.

Take `NC(=O)c1cc(-c2ccccc2)cc2c(C3CCNCC3)c[nH]c12` [GSK301362]: the “%Inh” value was 20%.

For `CCN(CC)CCCCNc1ncc2cc(-c3c(Cl)cccc3Cl)c(NC(=O)NC(C)(C)C)nc2n1`, the “%Inh” value is given as 89%.

Consider `Nc1nc(Nc2ccccc2)cc(-c2ccc3c(N)n[nH]c3c2)n1` [GSK2225749], for which the “%Inh” value stood at 16%.

Consider `Cc1occc1-c1nc(N)c(OC[C@@H](N)Cc2c[nH]c3ccccc23)cc1-c1cc2c(C)n[nH]c2cn1` [GSK1660450], for which the “%Inh” value amounted to 99.1%.

As to `Cl.Cl.NC[C@H](CC1CCCCC1)NC(=O)c1cc(Br)c(-c2ccnc3[nH]ccc23)s1` [GSK1581427], the “%Inh” value came to 0%.

`Cc1n[nH]c2ccc(-c3cc(OC[C@@H](N)Cc4ccccc4)cnc3-c3ccoc3)cc12.O=C(O)C(F)(F)F.O=C(O)C(F)(F)F` [GSK507358]: the “%Inh” value is listed as 92%.

As for `C[C@@H]1CCN(C(=O)CC#N)C[C@@H]1N(C)c1ncnc2[nH]ccc12`, the “%Inh” value amounted to 0%.

On to `O=C(NCCCN1CCOC1=O)c1cnc(NCc2cc(Cl)ccc2Cl)nc1NC1CCCC1`, for which the “%Inh” value is recorded as 48%.

As to `Cc1cc(C(=O)Nc2ccc(Oc3ccc4nc(NC(=O)C5CC5)cn4n3)cc2)nn1-c1ccccc1`, the “%Inh” value was 30%.

Turning to `Cc1ccc(-n2nc(C(C)(C)C)cc2NC(=O)Nc2ccc(OCCN3CCOCC3)c3ccccc23)cc1` [GW839464], the “%Inh” value was 12%.

On to `Cc1cc2cn[nH]c2cc1-c1cccc2c(N)c(C(N)=O)nnc12`, for which the “%Inh” value is 78%.

Regarding `Cl.Cl.NC[C@H](Cc1ccc(C(F)(F)F)cc1)NC(=O)c1cc(Br)c(-c2ccnc3[nH]ccc23)s1` [GSK1487252], the “%Inh” value is reported as 0%.

Regarding `CN(C)CC(O)COc1ccc(Nc2nccc(-c3cnn4nc(N5CCOCC5)ccc34)n2)cc1` (stereo not drawn) [GW767488], the “%Inh” value came out at 29%.
